In PubChem BioAssay (NCI):
Several values for one entry are separate records, joined by “and”; a condition that tells them apart may be missing. Equal values may be shown once. The panel holds about 83,000 compounds, 20% with a hit somewhere; the sample as a whole holds those more often.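 96-well plates, one dose, 48 hours. Percent growth reported; active if below 10.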 Activity calls are given as the source filed them.

How the values were obtained:
Experiment in all cases: NCI-60 one-dose screen, 48 h (100 = growth as untreated, 0 = no growth, -100 = all killed)
Settings in all cases: 10 µM unless noted
HCT-15 colon = test system: HCT-15 colon
HT29 colon = test system: HT29 colon
SNB-75 CNS = test system: SNB-75 CNS
SNB-19 CNS = test system: SNB-19 CNS
U251 CNS = test system: U251 CNS
PC-3 prostate = test system: PC-3 prostate
SK-MEL-5 melanoma = test system: SK-MEL-5 melanoma
UACC-62 melanoma = test system: UACC-62 melanoma
LOX IMVI melanoma = test system: LOX IMVI melanoma
SK-MEL-28 melanoma = test system: SK-MEL-28 melanoma

Row | Compound | growth (HCT-15 colon) | growth (HT29 colon) | growth (SNB-75 CNS) | growth (SNB-19 CNS) | growth (U251 CNS) | growth (PC-3 prostate) | growth (SK-MEL-5 melanoma) | growth (UACC-62 melanoma) | growth (LOX IMVI melanoma) | growth (SK-MEL-28 melanoma)
1 | NS(=O)(=O)c1ccc(Nc2nc(N/N=C/c3ccc4c(c3)OCO4)nc(Nc3ccccc3)n2)cc1 | 82.7% (inactive) | 40.2% (inactive) | 53.6% (inactive) | 55.8% (inactive) | 55.4% (inactive) | 59.1% (inactive) | 54.3% (inactive) | 78.4% (inactive) | 26.7% (inactive) | 67.5% (inactive)
2 | O=C(CSc1nc2ccccc2c(=O)n1-c1ccccc1)Nc1ccc(S(=O)(=O)Nc2nccs2)cc1 | 66.5% (inactive) | 69.5% (inactive) | 57.4% (inactive) | 43.7% (inactive) | 2.78% (active) | 91% (inactive) | 66.5% (inactive) | 71.4% (inactive) | 36.5% (inactive) | 76.3% (inactive)
3 | Clc1ccc2[nH]cc(-c3nn4cc(-c5ccncc5)nc4s3)c2c1 | 57.6% (inactive) | 72.8% (inactive) | 72.4% (inactive) | 24.4% (inactive) | 52.5% (inactive) | 9.36% (active) | 38.3% (inactive) | 25.8% (inactive) | 49.9% (inactive) | 53.8% (inactive)
4 | Nc1ncc(-c2ccc3ncnc(NCc4ccccc4)c3c2)cn1 | 42.8% (inactive) | 55.3% (inactive) | 41.2% (inactive) | 52% (inactive) | 64.1% (inactive) | 34.7% (inactive) | 48.6% (inactive) | 44.8% (inactive) | 38.6% (inactive) | 57.6% (inactive)
5 | CC(=C(c1ccc(OCCN(C)C)cc1)c1ccc(OCCN(C)C)cc1)c1ccc(Cl)cc1 | -79.7% (active) | -67.3% (active) | -20.2% (active) | -40.9% (active) | -60.6% (active) | -52.9% (active) | -95.9% (active) | -67.6% (active) | -92.8% (active) | -82.6% (active)
6 | CC(O)c1cccc(/C(N)=N/C(N)=N/c2nc3ccccc3s2)c1 (stereo not given) | 56.7% (inactive) | 110% (inactive) | 80% (inactive) | 89.3% (inactive) | 74.2% (inactive) | 64.9% (inactive) | 83.4% (inactive) | 87.8% (inactive) | 64.3% (inactive) | 100% (inactive)
7 | CCOC(=O)c1cnc2c(-c3ccc(Cl)c(Cl)c3)cnn2c1 | 40.8% (inactive) | 56.8% (inactive) | 59.9% (inactive) | 82.5% (inactive) | 80.4% (inactive) | 73% (inactive) | 79.8% (inactive) | 60.8% (inactive) | 79% (inactive) | 80.4% (inactive)
8 | COc1cc(/C=N\NC(=O)c2ccc3nc(-c4ccc(Br)cc4)[nH]c3c2)cc(OC)c1OC | 79.4% (inactive) | 25.3% (inactive) | 57.1% (inactive) | 59.3% (inactive) | 45.1% (inactive) | 46.2% (inactive) | 27.5% (inactive) | 28.1% (inactive) | 35.2% (inactive) | 30.2% (inactive)
9 | CCOC(=O)c1cccnc1Nc1ccc(NC(=O)Nc2ccc(Cl)c(C(F)(F)F)c2)cc1 | 14.4% (inactive) | 36.1% (inactive) | 106% (inactive) | 49.3% (inactive) | 30.1% (inactive) | 7.22% (active) | 67.8% (inactive) | 45.4% (inactive) | 22.5% (inactive) | 43.7% (inactive)
10 | O=S(=O)(Oc1ccc(-c2cn3ccoc3n2)cc1)C1CCCCC1 | 62.7% (inactive) | 96.7% (inactive) | 124% (inactive) | 97.1% (inactive) | 104% (inactive) | 91.5% (inactive) | 91.1% (inactive) | 85.3% (inactive) | 100% (inactive) | 100% (inactive)
11 | Cn1cc(-c2nc(N)nnc2-c2c[nH]c3ccc(Br)cc23)c2cc(F)ccc21 | 77.2% (inactive) | 104% (inactive) | 79.9% (inactive) | 88% (inactive) | 97.8% (inactive) | 87.2% (inactive) | 91.5% (inactive) | 91.7% (inactive) | 92.3% (inactive) | 101% (inactive)
12 | CCCCCCCCCC(=O)NC(C)(C)C(=O)N1CCC[C@H]1C(=O)N[C@@H](CC(C)C)C(=O)N[C@@](C)(CC)C(=O)N[C@@H](CCC(N)=O)C(=O)N[C@H](CCC(N)=O)C(=O)NC(C)(C)C(=O)NC(C)(C)C(=O)N[C@@H](CCC(N)=O)C(=O)N[C@H](CC(C)C)C(=O)N[C@H](CO)CC(C)C | -79.6% (active) and 23.1% (inactive) | -51.5% (active) and -46.3% (active) | -66.3% (active) and -94% (active) | -96.3% (active) and -99% (active) | -92% (active) and -81.5% (active) | -94.1% (active) and -55.4% (active) | -96.7% (active) and -93.7% (active) | -96.7% (active) and -91.7% (active) | -91.5% (active) and -88.4% (active) | -97.9% (active) and -99.9% (active)
13 | COc1cc2oc(-c3cccc(NC(=O)[C@@H](N)C(C)C)c3)cc(=O)c2c(OC)c1OC | 97.9% (inactive) | 107% (inactive) | 124% (inactive) | 95.4% (inactive) | 92.3% (inactive) | 106% (inactive) | 99.1% (inactive) | 91.3% (inactive) | 94.4% (inactive) | 111% (inactive)
14 | COc1ccc(-c2cnc(NC(=O)CCCCCCNC(=O)C(O)(O)C(F)(F)F)s2)cc1 | 4.2% (active) | 0.86% (active) | 36.8% (inactive) | 17.5% (inactive) | -46.4% (active) | 17.8% (inactive) | -62.2% (active) | -31.8% (active) | -89.5% (active) | 8.09% (active)
15 | COC(=O)CCSC1=C(C)C(=O)c2ccccc2C1=O | 58.5% (inactive) | 110% (inactive) | 89.6% (inactive) | 96.5% (inactive) | 85.1% (inactive) | 72.6% (inactive) | 84.2% (inactive) | 70.9% (inactive) | 52.2% (inactive) | 106% (inactive)
16 | Cc1ccc2c(n1)C(=O)C(Cl)=C(Nc1ccc(C(C)C)cc1)C2=O | -60.1% (active) | 102% (inactive) | 109% (inactive) | 75.4% (inactive) | 70.2% (inactive) | 54% (inactive) | 37.3% (inactive) | 86.3% (inactive) | -66.3% (active) | 6.95% (active)
17 | Cc1ccc2c(n1)C(=O)C(Cl)=C(Nc1ccc(C#N)cc1)C2=O | 1.89% (active) | 106% (inactive) | 110% (inactive) | 96.4% (inactive) | 96.6% (inactive) | 89.6% (inactive) | 98.9% (inactive) | 95.7% (inactive) | 70.4% (inactive) | 99.8% (inactive)
18 | COc1ccc(C(C)=C(c2ccc(OCCN(C)C)cc2)c2ccc(OCCN(C)C)cc2)cc1 | -46.1% (active) | -53.5% (active) | 3.78% (active) | 12.6% (inactive) | -64.1% (active) | 1.05% (active) | -82.6% (active) | -66.3% (active) | -79.9% (active) | -88.4% (active)
19 | Brc1cccc(-c2cc(-c3cnc4c(c3)OCCO4)n[nH]2)c1 | 21.1% (inactive) | 18.8% (inactive) | 46.9% (inactive) | 59.8% (inactive) | 43.3% (inactive) | 79.1% (inactive) | 24.2% (inactive) | 55.5% (inactive) | 37.1% (inactive) | 59% (inactive)
20 | O=C1[C@H]2Cc3c([nH]c4ccccc34)[C@H](c3ccc(Br)cc3)N2C(=O)CN1C1CCN(CC2CCCCC2)CC1 | 38.8% (inactive) | 11% (inactive) | 52.6% (inactive) | 83.3% (inactive) | 55.9% (inactive) | 60.2% (inactive) | 69.6% (inactive) | 96.7% (inactive) | -69.2% (active) | 97.6% (inactive)
21 | CCN(CC)c1ccc(/C=N/NC(=O)c2ccc(S(N)(=O)=O)cc2)c(O)c1 | 20.9% (inactive) | 25.4% (inactive) | 47.8% (inactive) | 29.9% (inactive) | 20.8% (inactive) | 34.9% (inactive) | -7.45% (active) | -3.75% (active) | 0.484% (active) | 20.6% (inactive)
22 | O=C1Nc2ccc(F)cc2/C1=C\C(=O)c1ccc(NS(=O)(=O)c2ccccc2)cc1 | 59.7% (inactive) | 81% (inactive) | 76.1% (inactive) | 95.6% (inactive) | 94.1% (inactive) | 92% (inactive) | 97.3% (inactive) | 77.7% (inactive) | 21.4% (inactive) | 105% (inactive)
23 | CCOC(=O)c1c(NC(=O)c2cccc(C(F)(F)F)c2)sc2c3c(ccc12)OCN(C)C3 | -70.9% (active) | -11.8% (active) | 83.6% (inactive) | 49.6% (inactive) | -79.4% (active) | -42.5% (active) | 68.6% (inactive) | 25.6% (inactive) | -94.7% (active) | 9.77% (active)
24 | CN1CCN(c2ccc(Nc3nc(NCCCNS(=O)(=O)c4cccc5ccccc45)c4sccc4n3)cc2)CC1 | -32.8% (active) | -62.1% (active) | -36.9% (active) | 35.7% (inactive) | -74.4% (active) | 29.1% (inactive) | -95.3% (active) | -61% (active) | -85.2% (active) | -80.9% (active)
25 | NC1C2CCC1CN(c1cnc(C(=O)Nc3cc(F)cc4cccnc34)cn1)C2 (stereo not given) | 6.16% (active) | 22.7% (inactive) | 46.4% (inactive) | 69.7% (inactive) | 60.1% (inactive) | 61.4% (inactive) | 93.2% (inactive) | 78.9% (inactive) | 26.3% (inactive) | 63.5% (inactive)
26 | Cc1ccc(/C(N)=N/C(N)=N/c2nc3ccccc3s2)cc1 | 52.2% (inactive) | 110% (inactive) | 96.5% (inactive) | 95.3% (inactive) | 82% (inactive) | 63.5% (inactive) | 91% (inactive) | 91.9% (inactive) | -17% (active) | 116% (inactive)
